Laboratory results reported in PubChem BioAssay (NCATS).
Results filed as inconclusive are left out. A call without a number means that no potency is given here. Calls of active or inactive are those of the source. Calls follow the shape of the dose curve; as a rule, active = well fitted cell-killing curve with a large enough effect; inconclusive = small, poorly fitted or top-dose-only effect; inactive = flat fitted curve, though single readings scatter.

Assay: Quantitative highthroughput screen to assess conditional lethalithy of P12 Ichikawa cells grown in Human Plasma-Like Medium with dialyzed fetal bovine serum (HPLM+ds) (AID 1963879); also: nearly all actives have a fitted effect of over 35% in size
Conditions: ATP luminescence, 48 h; Potency: viability; series mostly up to 45.8 µM
Text: Assay Provider: Jason Cantor Ph.D.
Department of Biochemistry
University of Wisconsin-Madison, Madison, WI, USA
Chemical screening studies have identified drug sensitivities across hundreds of cancer cell lines but most putative therapeutics fail to translate. Discovery and development of drug candidates in models that more accurately reflect nutrient levels in human blood is a major challenge. Here we performed high-throughput screens in conventional versus Human Plasma-Like Medium (HPLM) to identify compounds that were "missed" when screening using the artificial culture condition. Sets of conditional anticancer compounds spanned phases of clinical development and included non-oncology drugs were assessed. […] We also traced conditional phenotypes for several chemotherapeutics to availability of HPLM-specific metabolites and confirmed others for compounds whose reported targets are encoded by nonessential genes. Our findings establish generalizable strategies for exploiting conditional lethality in HPLM to reveal therapeutic candidates and mechanisms of action in cancer cells.
Described herein are the results of each viability screens against three cell lines: NOMO1 (an acute myeloid leukemia cell line); P12-Ichikawa (a T-cell acute lymphoblastic leukemia); and SEM (a B-cell ALL). Each assay was screened using 3 different cell culture media: homemade human plasma-Like medium with 10% dialyzed fetal bovine serum (HPLM+ds); RPMI1640 with 10% untreated FBS and 5mM glucose (RPMI+s); and RPMI1640 with 10% dialyzed fetal bovine serum and 5 mM glucose (RPMI+ds).
PROTOCOL TABLE (as described by Inglese J, Shamu CE and Guy RK. 2007)
SEQUENCE No. (e.g., 1, 2, 3, etc.); […] (e.g., Cells, Incubation, Reagent, etc.); VALUE and DESCRIPTION.
1; Cells; 5 uL; white, solid bottom 1536-well Greiner assay plate.
2; Compounds; 23 nL; Kalypsis pin tool (Wako USA) equipped with a 1536-well pin head to transfer to the assay plates.
3; Incubation; 48 hours; 37C incubation.
4; Reagent; 3 uL; CellTiter Glo (Promega).
5; Incubation; 5 min, room temperature
6; Detection; Luminescence, Viewlux PerkinElmer.
NOTES (numbers refer to Sequence numbers above)
1. Briefly, 5 ul of cell reagent was dispensed using a Multidrop Combi Dispenser. The NOMO1 and SEM cells were plated at 500 cells/well and the P12-Ichikawa line at 1000 cells/well.
2. After seeding the cells, 23 nL of MIPE 4.1 library compounds (in DMSO) were added to each plate using a Kalypsys 1536 Pintool dispenser. Bortezomib at final concentration of […] and DMSO were added to each plate as positive and negative controls respectively. For each screen, MIPE 4.1 compounds were added over an eleven-point concentration range […] in 3-fold dilutions.
3. Each plate was covered with a stainless steel gasketed lid to prevent evaporation and incubated for 48 hour at 37C, 95% relative humidity, and 5% CO2.
4-5. Three microliter CellTilter-GloTM luminescent substrate mix (Promega) reagent was added to the assay plate and incubated at room temperature for 5 min.
6. The luminescence signal was measured using a ViewLux (PerkinElmer) multiplate reader with a 2 second exposure time per plate. Data for each compound were normalized as percent viability such that measurements for DMSO and the empty well controls in each plate were defined as 100% and 0%, respectively.
Potency is read from the fitted curve at half-maximal effect.

SMILES	Potency
CC(=O)NC(C)c1ccc(Oc2ccc(OC(C)C)cc2)cc1 (stereo not given)	inactive
CO[C@@H]1[C@@H](O)[C@H](O)[C@@H](n2c3c(Cl)cccc3c3c4c(c5c6cccc(Cl)c6[nH]c5c32)C(=O)NC4=O)O[C@@H]1CO	0.296 µM (active)
CC(=O)O[C@H]1C[C@@H]2CC[C@H]3[C@H]4C[C@H]([N+]5(C)CCCCC5)[C@@H](OC(C)=O)[C@@]4(C)CC[C@@H]3[C@@]2(C)C[C@H]1[N+]1(C)CCCCC1	inactive
CCCCCCCCCCCC(CC1OC(=O)C1CCCCCC)OC(=O)C(CC(C)C)NC=O (stereo not given)	20.9 µM (active)
CC[C@H](CO)Nc1nc(NCc2ccccc2)c2ncn(C(C)C)c2n1	inactive
CCNC(=O)[C@H]1O[C@@H](n2cnc3c(N)nc(NCCc4ccc(CCC(=O)O)cc4)nc32)[C@H](O)[C@H]1O	inactive
CN(C)CCC=C1c2ccccc2C=Cc2ccccc21	inactive
COC(=O)[C@H](c1ccccc1Cl)N1CCc2sccc2C1	8.33 µM (active)
CC1(C)Cc2c(-c3ccccc3)c(-c3ccc(Cl)cc3)c(CC(=O)O)n2C1	inactive
CC(O)(C#Cc1ccc2c(c1)N(c1nc(N)ncc1Cl)CC2)c1nccs1 (stereo not given)	inactive
CC(C=CC=C(C)C=CC1=C(C)CCCC1(C)C)=CC=CC=C(C)C=CC=C(C)C=CC1=C(C)CCCC1(C)C	inactive
Cc1nc(-c2ccc(OCC(C)C)c(C#N)c2)sc1C(=O)O	inactive
Fc1ccc(Cl)cc1-c1nc(Nc2ccncc2)c2nccnc2n1	inactive
CCCCCCCCCCCCCCCC(=O)OC[C@@H](NC(=O)C(Cl)Cl)[C@H](O)c1ccc([N+](=O)[O-])cc1	inactive
Cc1c(C)c2c(c(C)c1O)CCC(C)(COc1ccc(CC3SC(=O)NC3=O)cc1)O2 (stereo not given)	inactive
O=c1[nH]cc(F)c(=O)[nH]1	8.33 µM (active)
Cc1cnc(Nc2ccc(CN3CCOCC3)cc2)nc1Nc1cccc(S(=O)(=O)NC(C)(C)C)c1	2.96 µM (active)
COc1cc(OC)c(NC(=O)Nc2cc(C)on2)cc1Cl	inactive
NC(N)=NC(=O)c1nc(Cl)c(N)nc1N	4.69 µM (active)
CCC[C@H](N[C@@H](C)C(=O)N1[C@@H]2CCCC[C@H]2C[C@H]1C(=O)O)C(=O)OCC	inactive

SMILES	Potency
O=C(Nc1cc(Cl)cc2c1[nH]c1cnccc12)c1cccnc1	inactive
CCOC(=O)C1=C(N)Oc2ccc(Br)cc2C1C(C#N)C(=O)OCC (stereo not given)	inactive
Cc1c(NC(=O)c2ccc(C(C)(C)C)cc2)cccc1-c1cn(C)c(=O)c(Nc2ccc(C(=O)N3CCOCC3)cc2)n1	inactive
c1nc2nc(Nc3ccc(N4CCOCC4)cc3)nc(NC3CCCCC3)c2[nH]1	3.32 µM (active)
c1cc(-c2sc(-c3ccncc3)c(-c3ccncc3)c2-c2ccncc2)ccn1	inactive
CC(C)Cn1cnc2c(N)nc3ccccc3c21	inactive
CC(C)[C@@H](CS(=O)(=O)C(C)C)N1C(=O)[C@@](C)(CC(=O)O)C[C@H](c2cccc(Cl)c2)[C@H]1c1ccc(Cl)cc1	0.209 µM (active)
S=P(N1CC1)(N1CC1)N1CC1	inactive
COc1ccccc1[C@H](c1cccc2ccccc12)[C@@](C)(C#N)C(=O)N1CCC(c2cccc(C(F)(F)F)c2)CC1	16.6 µM (active)
NC(=O)Nc1cc(-c2ccc(CN3CCOCC3)cc2)sc1C(N)=O	0.118 µM (active)
CCOC(=O)[C@H]1O[C@H]1C(=O)N[C@@H](CC(C)C)C(=O)NCCC(C)C	inactive
C[C@]12CC[C@@H]3c4ccc(O)cc4CC[C@H]3[C@H]1[C@@H](O)[C@@H](O)[C@H]2O	inactive
CC1(C)[C@H](C(=O)O)N2C(=O)C[C@H]2S1(=O)=O	inactive
CN1C(=O)C[C@H](C(=O)N[C@@H](Cc2cnc[nH]2)C(=O)N2CCC[C@@H]2C(N)=O)NC1=O	inactive
CC(=O)[C@H]1CC[C@H]2[C@@H]3CC=C4C[C@@H](O)CC[C@]4(C)[C@H]3CC[C@]12C	inactive
CC[C@@]1(O)C(=O)OCc2c1cc1n(c2=O)Cc2cc3c(CN(C)C)c(O)ccc3nc2-1	0.105 µM (active)
COc1cc2c(Oc3ccc(NC(=O)C4(C(=O)Nc5ccc(F)cc5)CC4)cc3F)ccnc2cc1OCCCN1CCOCC1	1.48 µM (active)
O=C(NC1CC1)c1cccc(-c2ccc3c(NC(=O)C4CC4)n[nH]c3c2)c1	10.5 µM (active)
Cc1cnc(CNC(=O)c2c(=O)c3ccc(N4CCCN(C)CC4)nc3n3c2sc2ccccc23)cn1	inactive
COc1ccc(C2(C#N)CCC(C(=O)O)CC2)cc1OC1CCCC1 (stereo not given)	inactive
